# Results published in article PMC7862700, “An all-to-all approach to the identification of sequence-specific readers for epigenetic DNA modifications on cytosine”.
# Assays:
# Assay in all cases: DAPPL (digital affinity profiling via proximity ligation, sequencing); 10 mM Tris-HCl pH 7.5, 50 mM NaCl, 1 mM DTT, 4% glycerol, room temperature, 30 min; GST-TFs on glutathione beads, 16-mer random dsDNA library, 0.1% formaldehyde crosslink after washing; high values mean tight binding
# Conditions in all cases: protein: recombinant; tags: N-terminal GST; dsDNA, one strand shown
# ELK1 = target: T1, ELK1 (Homo sapiens, UniProt P19419 1-428)
# T1 sequence: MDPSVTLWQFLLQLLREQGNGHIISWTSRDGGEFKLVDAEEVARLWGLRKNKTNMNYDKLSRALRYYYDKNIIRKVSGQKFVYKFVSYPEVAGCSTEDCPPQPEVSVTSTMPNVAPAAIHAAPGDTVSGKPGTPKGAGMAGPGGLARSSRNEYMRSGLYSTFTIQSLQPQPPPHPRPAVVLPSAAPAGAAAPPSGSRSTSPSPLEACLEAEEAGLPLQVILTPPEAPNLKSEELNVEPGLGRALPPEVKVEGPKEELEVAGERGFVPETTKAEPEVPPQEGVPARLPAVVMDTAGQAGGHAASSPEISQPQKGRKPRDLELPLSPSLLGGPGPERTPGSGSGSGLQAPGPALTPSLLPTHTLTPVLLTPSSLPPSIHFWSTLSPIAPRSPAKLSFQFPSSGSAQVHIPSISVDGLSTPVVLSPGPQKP
# How it was run: (§1)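 Binding signal is each hexamer's read frequency for a factor divided by its frequency in the tag-only sample. The factors were GST-fused human transcription factors from yeast, captured on glutathione beads, DNA-barcoded and pooled with that sample. Pools were incubated with 200 nmole of a random double-stranded 16-mer DNA library in Tris/NaCl/DTT/glycerol buffer at room temperature for 30 min, then washed, crosslinked with 0.1% formaldehyde, proximity-ligated with BsaI/T4 ligase (1 h, 37 °C), PCR-amplified and sequenced on an Illumina NextSeq500.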
# GABPA = target: T2, GABPA (Homo sapiens, UniProt Q06546 1-454)
# T2 sequence: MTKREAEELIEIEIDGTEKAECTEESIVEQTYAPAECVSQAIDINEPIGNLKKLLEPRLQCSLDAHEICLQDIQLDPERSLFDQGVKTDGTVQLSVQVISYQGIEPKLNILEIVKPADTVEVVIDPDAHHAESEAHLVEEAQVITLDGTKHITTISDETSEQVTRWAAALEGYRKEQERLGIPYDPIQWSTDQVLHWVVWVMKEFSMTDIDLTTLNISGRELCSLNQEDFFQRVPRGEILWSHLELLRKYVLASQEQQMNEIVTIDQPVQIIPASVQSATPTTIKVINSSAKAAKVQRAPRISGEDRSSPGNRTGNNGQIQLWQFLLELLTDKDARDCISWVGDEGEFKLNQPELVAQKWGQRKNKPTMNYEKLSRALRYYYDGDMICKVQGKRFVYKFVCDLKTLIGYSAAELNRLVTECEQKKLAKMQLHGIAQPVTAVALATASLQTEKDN
# How it was run: as §1
# ERG = target: T3, ERG (Homo sapiens, UniProt P11308 1-479)
# T3 sequence: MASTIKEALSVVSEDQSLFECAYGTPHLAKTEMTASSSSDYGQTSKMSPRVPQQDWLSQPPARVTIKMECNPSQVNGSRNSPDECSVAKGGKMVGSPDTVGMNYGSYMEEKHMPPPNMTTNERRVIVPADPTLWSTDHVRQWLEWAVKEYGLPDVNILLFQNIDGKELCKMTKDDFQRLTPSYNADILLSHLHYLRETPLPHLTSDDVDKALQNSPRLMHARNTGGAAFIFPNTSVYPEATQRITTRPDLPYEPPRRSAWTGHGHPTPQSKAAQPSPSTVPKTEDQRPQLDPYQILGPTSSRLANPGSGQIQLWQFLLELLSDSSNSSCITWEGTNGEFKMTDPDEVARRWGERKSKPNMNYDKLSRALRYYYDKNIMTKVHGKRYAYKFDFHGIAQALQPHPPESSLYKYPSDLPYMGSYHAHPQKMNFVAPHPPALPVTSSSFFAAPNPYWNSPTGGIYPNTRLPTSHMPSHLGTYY
# How it was run: as §1
# ELF1 = ELF1 (Homo sapiens, UniProt P32519 1-619)
# How it was run: as §1
# EHF = target: T4, EHF (Homo sapiens, UniProt Q9NZC4 1-300)
# T4 sequence: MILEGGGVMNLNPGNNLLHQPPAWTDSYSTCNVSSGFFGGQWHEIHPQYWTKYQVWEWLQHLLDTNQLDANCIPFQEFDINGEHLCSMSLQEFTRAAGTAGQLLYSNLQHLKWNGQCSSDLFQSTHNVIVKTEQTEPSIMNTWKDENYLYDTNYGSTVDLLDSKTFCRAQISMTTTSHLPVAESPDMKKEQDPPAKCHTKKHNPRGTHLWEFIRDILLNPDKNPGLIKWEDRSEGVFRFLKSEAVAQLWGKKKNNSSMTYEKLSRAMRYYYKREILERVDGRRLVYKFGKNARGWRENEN
# How it was run: as §1
# SPIB = SPIB (Homo sapiens, UniProt Q01892 1-262)
# How it was run: as §1
# FEV = target: T5, FEV (Homo sapiens, UniProt Q99581 1-238)
# T5 sequence: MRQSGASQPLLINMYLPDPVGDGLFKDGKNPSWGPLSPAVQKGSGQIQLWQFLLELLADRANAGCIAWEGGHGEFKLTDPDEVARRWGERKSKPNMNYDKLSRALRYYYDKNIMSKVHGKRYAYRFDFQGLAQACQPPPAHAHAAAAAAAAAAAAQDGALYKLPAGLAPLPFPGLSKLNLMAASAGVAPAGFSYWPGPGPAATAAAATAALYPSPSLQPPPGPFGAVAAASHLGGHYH
# How it was run: as §1
# ETV5 = ETV5 (Homo sapiens, UniProt P41161 1-510)
# How it was run: as §1
# ELF4 = ELF4 (Homo sapiens, UniProt Q99607 1-663)
# How it was run: as §1
# ELK4 = target: T6, ELK4 (Homo sapiens, UniProt P28324-2 1-405)
# T6 sequence: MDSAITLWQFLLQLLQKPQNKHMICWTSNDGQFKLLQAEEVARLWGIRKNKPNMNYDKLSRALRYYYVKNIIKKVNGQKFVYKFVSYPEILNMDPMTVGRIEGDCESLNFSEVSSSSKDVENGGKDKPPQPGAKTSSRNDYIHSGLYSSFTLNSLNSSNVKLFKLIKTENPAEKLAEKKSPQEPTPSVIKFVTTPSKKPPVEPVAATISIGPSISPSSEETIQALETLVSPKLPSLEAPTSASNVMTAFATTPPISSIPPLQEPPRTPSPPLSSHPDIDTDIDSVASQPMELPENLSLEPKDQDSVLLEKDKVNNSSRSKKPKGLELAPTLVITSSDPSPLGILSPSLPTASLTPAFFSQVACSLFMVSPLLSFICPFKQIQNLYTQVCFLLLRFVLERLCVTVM
# How it was run: as §1
# ELF3 = target: T7, ELF3 (Homo sapiens, UniProt P78545 1-371)
# T7 sequence: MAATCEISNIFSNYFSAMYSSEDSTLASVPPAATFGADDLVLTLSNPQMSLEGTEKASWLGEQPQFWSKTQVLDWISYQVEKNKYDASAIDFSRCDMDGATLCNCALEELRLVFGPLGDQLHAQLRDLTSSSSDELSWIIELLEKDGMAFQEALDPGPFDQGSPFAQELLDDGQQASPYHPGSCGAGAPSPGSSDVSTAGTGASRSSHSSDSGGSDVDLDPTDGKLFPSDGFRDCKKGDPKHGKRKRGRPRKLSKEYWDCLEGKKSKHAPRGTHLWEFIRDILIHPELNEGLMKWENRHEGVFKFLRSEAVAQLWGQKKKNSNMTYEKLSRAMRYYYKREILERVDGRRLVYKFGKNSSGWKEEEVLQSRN
# How it was run: as §1
# ETV1 = ETV1 (Homo sapiens, UniProt P50549 1-477)
# How it was run: as §1
# ERF = target: T8, ERF (Homo sapiens, UniProt P50548 1-548)
# T8 sequence: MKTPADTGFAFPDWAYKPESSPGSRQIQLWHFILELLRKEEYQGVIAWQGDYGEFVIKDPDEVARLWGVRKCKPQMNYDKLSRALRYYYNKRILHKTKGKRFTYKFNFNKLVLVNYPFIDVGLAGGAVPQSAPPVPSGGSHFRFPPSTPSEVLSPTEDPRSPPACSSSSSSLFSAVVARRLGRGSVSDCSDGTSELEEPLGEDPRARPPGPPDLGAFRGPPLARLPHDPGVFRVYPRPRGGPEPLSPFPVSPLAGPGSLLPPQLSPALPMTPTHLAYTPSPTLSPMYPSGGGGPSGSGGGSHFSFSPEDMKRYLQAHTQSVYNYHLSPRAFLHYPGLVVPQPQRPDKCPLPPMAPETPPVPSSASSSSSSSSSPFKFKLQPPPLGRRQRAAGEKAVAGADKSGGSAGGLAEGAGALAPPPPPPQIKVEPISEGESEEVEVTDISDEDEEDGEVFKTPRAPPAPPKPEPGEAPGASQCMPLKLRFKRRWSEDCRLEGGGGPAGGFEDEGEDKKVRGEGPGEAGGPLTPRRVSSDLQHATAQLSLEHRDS
# How it was run: as §1
# ETV3L = target: T9, ETV3L (Homo sapiens, UniProt Q6ZN32 1-361)
# T9 sequence: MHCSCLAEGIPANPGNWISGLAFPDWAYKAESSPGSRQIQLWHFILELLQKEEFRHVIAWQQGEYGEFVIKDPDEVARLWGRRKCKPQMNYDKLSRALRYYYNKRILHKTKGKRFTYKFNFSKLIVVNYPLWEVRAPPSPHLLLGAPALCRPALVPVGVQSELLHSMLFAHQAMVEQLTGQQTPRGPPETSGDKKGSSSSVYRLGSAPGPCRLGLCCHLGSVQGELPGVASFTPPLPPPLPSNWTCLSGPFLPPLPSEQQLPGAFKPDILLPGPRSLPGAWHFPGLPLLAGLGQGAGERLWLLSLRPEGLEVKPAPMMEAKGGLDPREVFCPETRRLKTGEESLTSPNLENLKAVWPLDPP
# How it was run: as §1
# SPDEF = target: T10, SPDEF (Homo sapiens, UniProt O95238 1-335)
# T10 sequence: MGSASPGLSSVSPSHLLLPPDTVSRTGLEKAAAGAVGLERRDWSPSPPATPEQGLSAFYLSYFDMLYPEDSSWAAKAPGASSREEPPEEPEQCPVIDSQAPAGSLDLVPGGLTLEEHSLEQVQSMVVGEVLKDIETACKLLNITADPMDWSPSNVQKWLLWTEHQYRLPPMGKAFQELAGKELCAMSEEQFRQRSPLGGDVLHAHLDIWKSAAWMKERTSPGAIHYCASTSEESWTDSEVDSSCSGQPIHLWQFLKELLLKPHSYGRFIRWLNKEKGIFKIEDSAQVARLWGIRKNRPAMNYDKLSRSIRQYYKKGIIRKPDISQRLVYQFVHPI
# How it was run: as §1
# ETV3 = target: T11, ETV3 (Homo sapiens, UniProt P41162-2 1-143)
# T11 sequence: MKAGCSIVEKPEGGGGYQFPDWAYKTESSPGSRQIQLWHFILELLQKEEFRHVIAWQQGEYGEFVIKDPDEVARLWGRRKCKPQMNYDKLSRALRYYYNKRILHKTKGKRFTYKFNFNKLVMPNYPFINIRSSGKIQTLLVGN
# How it was run: as §1
# ETV6 = ETV6 (Homo sapiens, UniProt P41212 1-452)
# How it was run: as §1
# Chain of ETV1 (P50549 whole entry): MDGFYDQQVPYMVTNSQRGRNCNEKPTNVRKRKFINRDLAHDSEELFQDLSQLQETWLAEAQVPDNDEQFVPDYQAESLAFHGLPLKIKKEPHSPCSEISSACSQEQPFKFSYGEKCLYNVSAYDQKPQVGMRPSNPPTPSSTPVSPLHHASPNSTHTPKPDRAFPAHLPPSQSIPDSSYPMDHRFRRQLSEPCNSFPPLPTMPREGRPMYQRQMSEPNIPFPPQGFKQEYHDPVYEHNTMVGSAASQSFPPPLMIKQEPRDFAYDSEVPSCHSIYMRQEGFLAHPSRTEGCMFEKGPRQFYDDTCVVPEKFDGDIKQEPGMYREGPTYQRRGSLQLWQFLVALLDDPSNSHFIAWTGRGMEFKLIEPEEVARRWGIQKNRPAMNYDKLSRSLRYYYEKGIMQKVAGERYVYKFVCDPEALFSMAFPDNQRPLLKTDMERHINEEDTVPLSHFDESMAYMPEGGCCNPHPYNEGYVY
# Chain of ETV5 (P41161 whole entry): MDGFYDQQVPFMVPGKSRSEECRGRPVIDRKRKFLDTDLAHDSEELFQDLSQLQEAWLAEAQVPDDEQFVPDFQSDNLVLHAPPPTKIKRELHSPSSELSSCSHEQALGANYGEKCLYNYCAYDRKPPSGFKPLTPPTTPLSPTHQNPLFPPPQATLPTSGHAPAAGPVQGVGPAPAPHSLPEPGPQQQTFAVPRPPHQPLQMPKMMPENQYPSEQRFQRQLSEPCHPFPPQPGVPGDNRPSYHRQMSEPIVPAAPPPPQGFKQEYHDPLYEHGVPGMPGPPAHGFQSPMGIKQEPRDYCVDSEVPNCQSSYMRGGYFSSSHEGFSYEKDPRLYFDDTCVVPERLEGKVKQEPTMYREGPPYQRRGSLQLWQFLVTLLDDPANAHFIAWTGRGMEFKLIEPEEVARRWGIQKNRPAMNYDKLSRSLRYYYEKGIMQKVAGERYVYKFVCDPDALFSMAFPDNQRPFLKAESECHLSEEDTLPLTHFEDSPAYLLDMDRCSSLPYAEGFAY
# Chain of ETV6 (P41212 whole entry): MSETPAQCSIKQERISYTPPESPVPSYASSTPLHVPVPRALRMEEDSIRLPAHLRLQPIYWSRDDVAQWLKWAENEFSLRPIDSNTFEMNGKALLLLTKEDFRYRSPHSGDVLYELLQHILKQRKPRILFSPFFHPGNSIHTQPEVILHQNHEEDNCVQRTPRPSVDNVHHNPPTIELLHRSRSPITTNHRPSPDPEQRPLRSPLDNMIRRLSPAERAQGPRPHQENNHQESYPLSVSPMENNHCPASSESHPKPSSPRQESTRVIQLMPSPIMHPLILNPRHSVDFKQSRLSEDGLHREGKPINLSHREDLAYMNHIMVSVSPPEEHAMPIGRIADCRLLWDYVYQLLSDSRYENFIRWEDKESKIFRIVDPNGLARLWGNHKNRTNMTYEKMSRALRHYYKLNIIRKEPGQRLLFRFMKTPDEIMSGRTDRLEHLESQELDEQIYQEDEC
# Chain of SPIB (Q01892 whole entry): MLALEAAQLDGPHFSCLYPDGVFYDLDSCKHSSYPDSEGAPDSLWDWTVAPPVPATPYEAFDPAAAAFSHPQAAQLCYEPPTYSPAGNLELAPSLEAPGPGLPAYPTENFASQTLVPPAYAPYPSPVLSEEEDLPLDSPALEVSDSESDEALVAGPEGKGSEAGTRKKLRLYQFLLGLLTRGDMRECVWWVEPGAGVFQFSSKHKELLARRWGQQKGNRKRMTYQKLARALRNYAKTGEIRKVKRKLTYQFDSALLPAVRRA
# Chain of ELF4 (Q99607 whole entry): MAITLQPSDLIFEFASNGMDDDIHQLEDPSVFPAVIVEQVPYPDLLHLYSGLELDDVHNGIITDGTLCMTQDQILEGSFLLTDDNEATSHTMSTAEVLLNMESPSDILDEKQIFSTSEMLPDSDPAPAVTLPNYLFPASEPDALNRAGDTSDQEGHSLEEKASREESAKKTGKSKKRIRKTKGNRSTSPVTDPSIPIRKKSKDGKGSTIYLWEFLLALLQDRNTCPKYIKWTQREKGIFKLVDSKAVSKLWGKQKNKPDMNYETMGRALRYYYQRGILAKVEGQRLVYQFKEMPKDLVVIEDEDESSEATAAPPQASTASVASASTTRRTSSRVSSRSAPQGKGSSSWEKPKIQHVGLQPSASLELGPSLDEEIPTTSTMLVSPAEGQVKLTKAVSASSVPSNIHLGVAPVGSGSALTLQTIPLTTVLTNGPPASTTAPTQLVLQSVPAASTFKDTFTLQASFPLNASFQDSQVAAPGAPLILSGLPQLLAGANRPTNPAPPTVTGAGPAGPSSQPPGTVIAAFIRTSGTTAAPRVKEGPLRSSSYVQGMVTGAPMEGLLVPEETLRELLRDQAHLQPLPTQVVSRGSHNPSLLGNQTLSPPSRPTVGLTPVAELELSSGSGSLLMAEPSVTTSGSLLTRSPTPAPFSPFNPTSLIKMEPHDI
# Chain of ELF1 (P32519 whole entry): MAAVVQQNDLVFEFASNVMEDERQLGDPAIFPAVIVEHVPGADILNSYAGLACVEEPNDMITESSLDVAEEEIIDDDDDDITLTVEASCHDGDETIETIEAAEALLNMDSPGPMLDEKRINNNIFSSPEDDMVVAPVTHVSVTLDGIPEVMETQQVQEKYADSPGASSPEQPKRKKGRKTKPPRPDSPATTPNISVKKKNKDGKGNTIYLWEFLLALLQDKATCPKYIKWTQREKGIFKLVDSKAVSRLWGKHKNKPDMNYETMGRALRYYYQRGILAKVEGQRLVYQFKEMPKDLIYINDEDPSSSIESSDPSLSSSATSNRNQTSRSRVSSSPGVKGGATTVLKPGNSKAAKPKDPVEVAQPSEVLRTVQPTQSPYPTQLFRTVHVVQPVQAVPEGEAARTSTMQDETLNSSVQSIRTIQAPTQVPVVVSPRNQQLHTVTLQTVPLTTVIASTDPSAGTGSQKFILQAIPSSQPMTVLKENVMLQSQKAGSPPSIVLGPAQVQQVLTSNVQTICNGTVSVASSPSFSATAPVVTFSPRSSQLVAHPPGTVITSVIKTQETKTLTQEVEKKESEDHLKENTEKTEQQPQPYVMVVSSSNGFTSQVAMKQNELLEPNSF
sequence,measurement,setting,value
CGCGCC,binding signal,ELK1,"1.01 fold enrichment (6-mer frequency, TF over GST control)"
same,binding signal,GABPA,"1.03 fold enrichment (6-mer frequency, TF over GST control)"
same,binding signal,ERG,"1.03 fold enrichment (6-mer frequency, TF over GST control)"
same,binding signal,ELF1,"1.06 fold enrichment (6-mer frequency, TF over GST control)"
same,binding signal,EHF,"1.05 fold enrichment (6-mer frequency, TF over GST control)"
same,binding signal,SPIB,"1 fold enrichment (6-mer frequency, TF over GST control)"
same,binding signal,FEV,"1.08 fold enrichment (6-mer frequency, TF over GST control)"
same,binding signal,ETV5,"1.11 fold enrichment (6-mer frequency, TF over GST control)"
same,binding signal,ELF4,"1.05 fold enrichment (6-mer frequency, TF over GST control)"
same,binding signal,ELK4,"1.15 fold enrichment (6-mer frequency, TF over GST control)"
same,binding signal,ELF3,"1.05 fold enrichment (6-mer frequency, TF over GST control)"
same,binding signal,ETV1,"1.14 fold enrichment (6-mer frequency, TF over GST control)"
same,binding signal,ERF,"1.1 fold enrichment (6-mer frequency, TF over GST control)"
same,binding signal,ETV3L,"1.05 fold enrichment (6-mer frequency, TF over GST control)"
same,binding signal,SPDEF,"1.03 fold enrichment (6-mer frequency, TF over GST control)"
same,binding signal,ETV3,"1.09 fold enrichment (6-mer frequency, TF over GST control)"
same,binding signal,ETV6,"1 fold enrichment (6-mer frequency, TF over GST control)"
